Test results taken from PubChem BioAssay (Tox21).
Unmarked numbers belong to inactive results. Calls of active or inactive are those of the source. Calls follow the shape of the dose curve; as a rule, active = well fitted curve in the direction sought with a large enough effect in the repeat runs; inconclusive = weak or mixed curves; inactive = flat fitted curve, though single readings scatter.

Test: qHTS assay to test for compound auto fluorescence at 590 nm (red) in HepG2 cell free culture (AID 720684)
Details: cell-free medium autofluorescence, red 540/590 nm; series mostly up to 91.3 µM
From the text: U.S. Tox21 Program National Center for Advancing Translational Sciences [NCATS] NIH Chemical Genomics Center [NCGC] U.S. Environmental Protection Agency [EPA] National Institutes of Environmental Health Sciences [NIEHS] National Toxicology Program [NTP] U.S. Food and Drug Administration [FDA] Tox21 Assay Overview: Compound auto fluorescence often interferes with screening of the compound library against various biological targets and signaling pathways. Some of these compounds may have fluorophoric properties. Such properties may interfere with the assay outputs resulting in false positives and/or negatives. To decrease such complications and ensure the compound activities are relevant in terms of biological response, the Tox21 10K compound library was screened for auto fluorescence. From the fluorophores used as reporter signals in our screening assays, the auto fluorescence equivalencies of compounds against three fluorophores have been evaluated: Triamterene, Fluorescein and Rose Bengal sodium for blue, green and red fluorescence, respectively. The fluorescence intensities were measured using Excitation/Emission wavelengths at 405/460nm, 485/535nm and 540/590nm for blue, green and red labels, respectively. This assay includes the red fluorescence data.
Tox21 Assay Protocol Summary: 5 uL of culture medium (MEM containing 10% FBS) per well was dispensed into black wall/clear bottom 1536-well plates using a Multidrop Combi Dispenser (ThermoFisher Scientific, Waltham, MA). After 23 nL compound or DMSO vehicle was transferred into assay plate by a pintool work station (Kalypsys, San Diego, CA), fluorescence intensities in the assay plates were measured by an Envision (PerkinElmer, Shelton, CT) plate reader using three labels for measuring blue, green and red fluorescence at […] 460, 535 and 590nm respectively.
% is scaled to controls: 0 for no effect and ±100 for the full control effect.

| SMILES | outcome | fluorescence, % of Rose Bengal |
| --- | --- | --- |
| CC1CC(=O)NN=C1c1ccc(NCC(C)(C)NCC(O)COc2cc(Cl)ccc2C#N)cc1 (stereo not given) | inactive | – |
| CC(C)(C)CC(C)(C)c1ccc(OCCO)cc1 | inactive | – |
| [O]=[Bi] | – | -0.0278% [at 3.72 µM] |
| O=C(OCCOCCO)c1ccccc1Nc1cccc(C(F)(F)F)c1 | – | -0.0242% [at 18.6 µM] |
| C[Si](NC1CCCCC1)(NC1CCCCC1)NC1CCCCC1 | inactive | – |
| COC(=O)[C@@H]1CC2=CC(=O)CC[C@]2(C)[C@@]23O[C@@H]2C[C@@]2(C)[C@@H](CC[C@@]24CCC(=O)O4)[C@H]13 | inactive | – |
| Nc1ccc(C(=O)OCCCOC(=O)c2ccc(N)cc2)cc1 | inactive | – |
| COCC(O)CO (stereo not given) | inactive | – |
| CC(C)CCCCCOC(=O)CCCCC(=O)OCCCCCC(C)C | inactive | – |
| Fc1ccccc1[C@@H](F)COC1CCC(Nc2ncnc3[nH]ncc23)CC1 (stereo not given in full) | inactive | – |
| C(=C\c1ccccc1)/CN1CCN(C(c2ccccc2)c2ccccc2)CC1 | – | -0.312% [at 18.6 µM] |
| CO[C@H]1O[C@H](CO)[C@@H](O)[C@H](O)[C@H]1O | inactive | – |
| CCOC(=O)c1ccccc1OC | inactive | – |
| C[Si]1(C)O[Si](C)(C)O[Si](C)(C)O1 | inactive | – |
| CC(=N\O)/C(C)=N/O | inactive | – |
| CCOC(=O)[C@@H](C)Oc1ccc(Oc2nc3ccc(Cl)cc3o2)cc1 | inactive | – |
| C=C(C)C(=O)OCCOC(=O)CC(C)=O | inactive | – |
| CC(=O)[C@H]1CC[C@H]2[C@@H]3C[C@H](C)C4=CC(=O)CC[C@]4(C)[C@H]3[C@@H](O)C[C@]12C | – | -0.145% [at 18.6 µM] |
| CCc1cccc(N(C)C(N)=Nc2cccc3ccccc23)c1 | inactive | – |
| CCOC(=O)c1ccccc1C | inactive | – |

| SMILES | outcome | fluorescence, % of Rose Bengal |
| --- | --- | --- |
| Cc1cc(OI)c(C(C)C)cc1-c1cc(C(C)C)c(OI)cc1C | inactive | – |
| Cc1nc2ccccn2c(=O)c1CCN1CCC(C(=O)c2ccc(F)cc2)CC1 | inactive | – |
| CCCOCCOCCO | inactive | – |
| CCOC(=O)C(C)Oc1ccc(Oc2nc3ccc(Cl)cc3o2)cc1 (stereo not given) | inactive | – |
| CC1=C(/C=C/C(C)=C\C=C\C(C)=C\C(=O)O)C(C)(C)CCC1 | inactive | – |
| C=CCCCCCCCCCCCCCCCC | – | 0.0296% [at 3.72 µM] |
| COC(OC)(C(=O)c1ccccc1)c1ccccc1 | inactive | – |
| CCCCCCCCCCCC(=O)[O][Sn]([CH2]CCC)([CH2]CCC)[O]C(=O)CCCCCCCCCCC | inactive | – |
| Fc1c(F)c(F)c(Br)c(F)c1F | inactive | – |
| C1COCO1 | inactive | – |
| CC[C@H](NC(=O)c1cc(F)ccc1NS(=O)(=O)c1cccc2cccnc12)c1ccccc1 | inactive | – |
| C[N+]1(C)CCC(=C(c2ccccc2)c2ccccc2)CC1 | – | 0.107% [at 18.6 µM] |
| CO[C@@]12[C@H](COC(N)=O)C3=C(C(=O)C(C)=C(N)C3=O)N1C[C@@H]1N[C@@H]12 | inactive | – |
| CCCCC(CC)CNCC(CC)CCCC (stereo not given) | inactive | – |
| CC(=O)OCC(=O)[C@H]1CC[C@H]2[C@@H]3CCC4=CC(=O)CC[C@]4(C)[C@H]3CC[C@]12C | inactive | – |
| C/C=C/C=C/CCCCCCCO | inactive | – |
| CCCC1C(CC)=CC(CC)=CN1c1ccccc1 (stereo not given) | inactive | – |
| O=C(N/N=C/c1ccc([N+](=O)[O-])o1)c1ccc(O)cc1 | – | -0.154% [at 18.6 µM] |
| CCCc1c(OCCCOc2ccc(OCC(=O)O)cc2)ccc(C(C)=O)c1O | inactive | – |
| c1cc[c]([Bi]([c]2ccccc2)[c]2ccccc2)cc1 | inactive | – |
